Test results published in PubChem BioAssay AID2733 (National Center for Advancing Translational Sciences (NCATS), 2010).
Results filed as inconclusive are left out. Where a call stands in place of a potency, no number is given. The source made the active and inactive calls. Calls come from the whole dose curve; as a rule, active = well fitted inhibition curve with a large enough effect; inconclusive = small, poorly fitted or top-dose-only effect; inactive = flat fitted curve, though single readings scatter.

Experiment: High Content Assay for Compounds that inhibit the Assembly of the Perinucleolar Compartment: PC3M Cytotoxicity
Source text: High Content Assay for Compounds that inhibit the Assembly of the Perinucleolar Compartment
NIH Chemical Genomics Center [NCGC]
NIH Molecular Libraries Probe Centers Network [MLPCN]
Assay Submitter (PI): Sui Huang, Northwestern University, Feinberg School of Medicine, Cell and Molecular Biology, Chicago, Illinois.
The perinucleolar compartment (PNC) is a non-membrane-bound nuclear subdomain that is associated with but structurally distinct from the nucleolus. The PNC is a heritable trait, in which the number of PNCs per cell in daughter cells often mimics that of their mother cells. The PNC is heterogeneous in shape, is stable through interphase, disassembles during mitosis, and reassembles in early G1. The PNC is concentrated with newly synthesized RNA polymerase III (pol III) RNAs (MRP RNA, RNAse P H1 RNA, hY RNAs[hY1, 2, 5], Alu RNA, and SRP [7SL] RNA) and RNA binding proteins (nucleolin, PTB, CUG-BP, KSRP, Raver1, Raver2, and Rod).
Extensive in vitro studies have shown that the PNC is unique to tumor cells and preferentially forms in tumor cells derived from solid tissues. […]
5. Luminescencent signal was detected on a Viewlux CCD based imager (PerkinElmer) with a clear filter and a 30 second integration time. […]

For `Cc1c2ccncc2c(C)c2c1[nH]c1ccccc12`, the Potency was 31.6 µM (active).

With `Cc1ccc(C(O)(C(=O)NNC(=O)CN2CCN(C)CC2)c2ccc(C)cc2)cc1` the Potency was “inactive”.
